For five molecules, growth results are on record in the supplement of paper PMC9262897, “Low-cost anti-mycobacterial drug discovery using engineered E. coli” (Nature Communications, 2022).

Counter-ions that a name gives are not always drawn. ± gives the standard deviation of the averaged measurements.

Experiment in all cases: growth (OD600 after 10 h); higher = more growth (less inhibition)
Test [1] concerns E. coli TESEC Alr+ wild-type control. The settings on record: compound 0.1 mM; raw OD600 reference: median of DMSO wells 0.241, cell-free background 0.041. The procedure:
(§1)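 TESEC Mtb Alr E. coli, or the Alr+ wild-type control, in 384-well plates with Prestwick library compounds at 0.1 mM and 1% DMSO, across arabinose induction levels of 1E3 to 1E7 nM. Growth is read as OD600 after 10 h at 37 °C in triplicate biological replicates.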

For test [2], the system named is E. coli TESEC Mtb Asd. The settings on record: compound 0.1 mM. The procedure: (§2)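 TESEC E. coli strains in which the native enzyme is deleted and replaced by arabinose-inducible Mtb Asd, DapB, CysH or TrpD, each grown in its selective medium. Strains were screened against the Prestwick library at 0.1 mM and 1% DMSO in 384-well format at low and high arabinose induction. Growth is read as OD600 after 10 h in triplicate.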

For test [3], the system named is E. coli TESEC Mtb DapB. The settings on record: compound 0.1 mM. The procedure:
as §2

Test [4] deals with E. coli TESEC Alr+ wild-type control. As to conditions: compound 0.1 mM; raw OD600 reference: median of DMSO wells 0.49, cell-free background 0.052. The procedure:
(§3)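 TESEC Mtb Alr E. coli (ΔaraC ΔtolC ΔentC Δalr ΔdadX, arabinose-inducible Mtb Alr) or the Alr+ wild-type control strain, grown in defined M9-fructose medium without D-alanine in 96-well plates with Prestwick library compounds at 0.1 mM and 1% DMSO. Low Alr induction is 0.1 µM arabinose and high induction is 10 mM arabinose.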

For test [5], the system named is E. coli TESEC Mtb Alr. As to conditions: compound 0.1 mM. The procedure:
as §3

Test [6] relates to E. coli TESEC Mtb Alr. The settings on record: compound 0.1 mM. The procedure: as §1
This is another data set of the same source.

Setting [7] is: arabinose induction (level): High, raw OD600 reference: median of DMSO wells 0.331, cell-free background 0.041.
Setting [8] is: arabinose induction (level): Low, raw OD600 reference: median of DMSO wells 0.417, cell-free background 0.041.
[9] abbreviates: arabinose induction (level): High, raw OD600 reference: median of DMSO wells […], cell-free background 0.041.
Setting [10] is: arabinose induction (level): Low, raw OD600 reference: median of DMSO wells 0.227, cell-free background 0.041.
Where [11] appears, read: arabinose 100 nM, raw OD600 reference: median of DMSO wells 0.413, cell-free background 0.052.
[12] abbreviates: arabinose 10000000 nM, raw OD600 reference: median of DMSO wells […], cell-free background 0.052.
[13] abbreviates: arabinose 1000 nM, raw OD600 reference: median of DMSO wells 0.294, cell-free background 0.041.
The mark [14] stands for this setting: arabinose 10000 nM, raw OD600 reference: median of DMSO wells 0.264, cell-free background 0.041.
[15] abbreviates: arabinose 100000 nM, raw OD600 reference: median of DMSO wells 0.201, cell-free background 0.041.
Setting [16] is: arabinose 1000000 nM, raw OD600 reference: median of DMSO wells 0.193, cell-free background 0.041.
Setting [17] is: arabinose 10000000 nM, raw OD600 reference: median of DMSO wells 0.146, cell-free background 0.041.

In the case of `CNCC[C@@H](Oc1ccccc1C)c1ccccc1` [Tomoxetine hydrochloride], the growth came to 0.216 ± 0.0098 in test [1]; 0.205 ± 0.024 in test [2] (setting [7]); 0.294 ± 0.021 in test [2] (setting [8]); 0.18 ± 0.0036 in test [3] (setting [9]); 0.263 ± 0.047 in test [3] (setting [10]); 0.441 ± 0.016 in test [4]. The growth came out at 0.407 ± 0.0067 in test [5] (setting [11]) and 0.326 ± 0.018 in test [5] (setting [12]).
As to `CCN[C@H]1C[C@H](C)S(=O)(=O)c2sc(S(N)(=O)=O)cc21` [Dorzolamide hydrochloride], the growth in test [1] was found to be 0.24 ± 0.0034; in test [2] (setting [7]), 0.216 ± 0.014; in test [2] (setting [8]), 0.355 ± 0.06; in test [3] (setting [9]), 0.199 ± 0.016; in test [3] (setting [10]), 0.253 ± 0.023; in test [4] it was 0.47 ± 0.0087. The values for the growth in test [5] (setting [11]) and in test [5] (setting [12]) were 0.4329 ± 0.0026 and 0.337 ± 0.019, respectively.
`Cc1cccc(C)c1OCC(C)N` (stereo unspecified) [Mexiletine hydrochloride]: the growth in test [1] worked out at 0.225 ± 0.0049; in test [6] (setting [13]), 0.276 ± 0.0054; in test [6] (setting [14]), 0.262 ± 0.0058; in test [6] (setting [15]), 0.223 ± 0.038; in test [6] (setting [16]), 0.171 ± 0.0031; in test [6] (setting [17]) it was 0.143 ± 0.0056. Besides, the growth was found to be 0.348 ± 0.076 in test [2] (setting [7]), 0.397 ± 0.033 in test [2] (setting [8]), 0.4 ± 0.015 in test [5] (setting [11]) and 0.352 ± 0.015 in test [5] (setting [12]).
Regarding `C(=C\c1ccccc1)/CN1CCN(C(c2ccccc2)c2ccccc2)CC1` [Cinnarizine], the growth stood at 0.202 ± 0.0048 in test [1]; 0.246 ± 0.015 in test [6] (setting [13]); 0.251 ± 0.014 in test [6] (setting [14]); 0.18 ± 0.011 in test [6] (setting [15]); 0.147 ± 0.0054 in test [6] (setting [16]); 0.149 ± 0.0039 in test [6] (setting [17]). Besides, the growth in test [2] (setting [7]) was found to be 0.277 ± 0.079; in test [2] (setting [8]), 0.395 ± 0.02; in test [5] (setting [11]), 0.431 ± 0.0055; in test [5] (setting [12]) it was 0.375 ± 0.0072.
Consider `CNCCC=C1c2ccccc2CCc2ccccc21` [Nortriptyline hydrochloride], for which the growth was found to be 0.188 ± 0.014 in test [1]; 0.181 ± 0.0093 in test [6] (setting [13]); 0.205 ± 0.011 in test [6] (setting [14]); 0.155 ± 0.01 in test [6] (setting [15]); 0.0683 ± 0.00076 in test [6] (setting [16]); 0.0845 ± 0.0019 in test [6] (setting [17]). Besides, the growth in test [2] (setting [7]) worked out at 0.137 ± 0.0013; in test [2] (setting [8]) it was 0.179 ± 0.0089; in test [5] (setting [11]), 0.4083 ± 0.0029; in test [5] (setting [12]), 0.264 ± 0.013.
